# Compound activity (PubChem BioAssay)
# Shown are actives, neighbours in structure and some others; about 4.1% of the full set was active somewhere.
# DAX1 inh-1: blocks DAX1 repression of SF-1 activated StAR promoter; HEK293T StAR-luciferase reporter, SF-1/DAX-1 repression relief; inhibition, % at 6.8 µM; hit rate 1.1% among 370,000;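 active means inhibition above the mean over all tested compounds plus 3 SD, cut at about 3.6% in these data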;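 further: 0% = DAX-1 cells with DMSO and 100% = cells lacking DAX-1 with DMSO; higher inhibition means more luminescence from relief of DAX-1 repression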
# DAX1 inh-2: NR0B1 (DAX1) inhibition. inhibition, % at 6.75 µM. hit rate 0.99% among 340,000. P51843. AID 504766. HEK293 Gal4-DAX1 luciferase reporter, luminescence;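 active means inhibition above the mean over all tested compounds plus 3 SD, cut at about 4.2% in these data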;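 further: 0% = DAX1-transfected cells with DMSO and 100% = empty-vector control cells with DMSO; inhibition shows as a rise in luminescence from relieved DAX1 repression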
# Target sequence (P51843 207-470 limits assumed): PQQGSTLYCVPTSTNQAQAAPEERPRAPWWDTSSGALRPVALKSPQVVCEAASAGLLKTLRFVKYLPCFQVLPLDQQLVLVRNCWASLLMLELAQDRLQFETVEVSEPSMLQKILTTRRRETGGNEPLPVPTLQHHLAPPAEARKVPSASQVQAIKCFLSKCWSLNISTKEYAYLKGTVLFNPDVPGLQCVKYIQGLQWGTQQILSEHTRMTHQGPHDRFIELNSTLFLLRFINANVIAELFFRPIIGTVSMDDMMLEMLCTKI
# hcDAF-12 act: activators of H. contortus DAF-12 nuclear receptor. hit rate 1.4% among 370,000. AID 652067. HEK293 hcDAF-12 lit1-tk-luc reporter, luminescence; 0% DMSO, 100% Δ7-dafachronic acid. activation, % at 6.8 µM;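 active means activation above the mean of all tested compounds plus 3 SD, cut at about 5.5% in these data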;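 further: 100% = response to 3 µM Δ7-dafachronic acid high control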
# PolyA inh: blocks polyadenylation in yeast reporter cells; S. cerevisiae SKY197-pL101 polyadenylation reporter, beta-gal luminescence; efflux-impaired pdr1/pdr3 knockout yeast; score 100 = 6 SD above DMSO; activity score, % at 12 µM; hit rate 0.02% among 300,000;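 active means lowest replicate activity score at least 50, where 100 means six control SD above control mean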;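 further: yeast exposed to compound for 9 h at 30 °C; higher score means more reporter readthrough which indicates perturbed polyadenylation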
# hgDAF12 agonist: activates the H. glycines DAF-12 receptor ligand-binding domain. activation, % at 6.8 µM. hit rate 1.8% among 370,000. HEK293 GAL4-hgDAF12 UAS-luciferase reporter, agonist luminescence; normalized to butyrate control. AID 687014;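 active means activation above a cutoff set at the mean of all screened compounds plus 3 SD, cut at about 10% in these data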;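 further: 0% = DMSO wells and 100% = sodium butyrate wells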
# ssDAF-12 act: S. stercoralis DAF-12 activation, primary screen; activation, % at 6.8 µM; hit rate 1% among 370,000; HEK293 ssDAF-12/GRIP1 lit1-tk-luc reporter, luminescence; % of 3 µM dafachronic acid response; AID 652126;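 active means activation above the mean over all tested compounds plus 3 SD, cut at about 0.9% in these data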;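 further: 0% = DMSO-only wells and 100% = 3 µM delta7-dafachronic acid wells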
# Numbers without * were called inactive; ? = inconclusive; . = no result given.
SMILES,DAX1 inh-1,DAX1 inh-2,hcDAF-12 act,PolyA inh,hgDAF12 agonist,ssDAF-12 act
N#Cc1c2c(c(Nc3ccccc3)n3c1nc1ccccc13)CCC2,-0.2,0.2,-0.5,?,1.2,-0.7
COC(=O)[C@]12C[C@H](CC(=O)N3CCOCC3)C(=O)N(Cc3ccc(Cl)cc3Cl)C1=C[C@H](C(C)(C)C)O[C@@H]2C,-0.5,.,-0.2,.,1.5,-1.3
Cc1ccc(OCC(=O)c2cc(C)n(C3CC3)c2C)c([N+](=O)[O-])n1,0.7,0.7,0.8,-3.2,0.1,-1.8
Cc1cc(Br)c2nc(-c3ccc(F)cc3)c(Cc3cccc(Cl)c3)n2c1,0.0,.,2.8,.,2.0,1.3*
C/C(=C\C(=O)Nc1cscc1C)C(=O)O,-0.1,0.9,5.1,8.1,2.5,1.1*
CC[C@H](C)C(=O)O[C@H]1CCC=C2C=C[C@H](C)[C@H](CC[C@@H]3C[C@@H](O)CC(=O)O3)[C@H]21,3.9*,0.3,-2.1,-19.5,1.3,-0.6
CC(C)[C@H](N)C(=O)N1CCC(C(=O)N[C@@H](Cc2ccccc2)C(=O)NCc2ccc(F)cc2)CC1,0.2,-0.3,-1.0,3.3,0.9,-0.8
CCCn1c(/C=N/Nc2nc3ccccc3[nH]2)nc2ccccc21,0.8,-1.8,1.1,.,5.8,0.5
CCCCOCCCNC(=O)C[C@@H]1C(=O)N(Cc2ccc(OC)cc2)/C2=C/CCCCC[C@@]21C(=O)OCC,0.3,.,-2.1,.,-1.7,-0.3
C/C(=N\N1CCN(Cc2ccc(Cl)cc2)CC1)c1ccc(F)cc1,-0.7,4.5*,4.4,5.8,-1.7,-1.2
COc1ccc(OC)c(NC(=O)C2(C)CCN2C(=O)C(C)(C)c2ccccc2)c1 (stereo not drawn),-0.8,.,-0.2,.,-0.7,-2.2
O=C(OCc1cccc(F)c1)c1ccc2c(=O)n3c(nc2c1)CCC3,-0.5,4.5*,-2.1,2.0,2.2,-1.1
Cn1c(Nc2ccc(F)cc2)nc2ccccc21,-0.5,0.3,-0.9,-14.7,0.5,-0.2
COCc1cc(N2CCNC[C@@H]2C)ccc1N1CCN(Cc2ccccc2)[C@H](C)C1,0.1,.,-0.9,.,0.4,-1.5
FC(F)(F)c1ccccc1Cc1c(-c2ccc(Cl)cc2)nc2c3ccccc3ccn12,0.9,.,5.1,.,0.6,1.8*
Cc1cc2nc(-c3cccc(Br)c3)c(CC3CCCCC3)n2c(C)c1Br,1.0,.,2.2,.,2.3,1.6*
CC1(C(=O)NS(=O)(=O)C2CC2)CCN(C(=O)c2ccccc2OC(F)(F)F)C1 (stereo not drawn),-0.5,.,0.3,.,0.7,-0.8
Cc1ccc(-n2nc3c(Cl)nnc(C)c3c2C)cc1,0.2,-0.9,-0.3,-2.7,-1.1,-1.5
CCCN1C2CCCC1CC(NC(=O)c1ccccc1OCC)C2 (stereo not drawn),1.9,0.7,4.6,18.9,3.3,0.9*
Cc1ccc(CC2S/C(=N/N=C/c3ccco3)NC2=O)cc1 (stereo not drawn),1.0,0.9,0.8,1.8,0.5,-0.9
CC(=O)NS(=O)(=O)c1ccc(NS(=O)(=O)c2ccc3ccccc3c2)cc1,-0.1,4.7*,0.3,15.7,-0.5,-1.3
O=c1cc(-c2ccccc2F)oc2ccccc12,2.1,0.2,0.8,-20.6,11.1*,-0.7
O=C1CCC[C@H]2[C@@H](Cc3ccccc3)[C@@H](O)CC[C@]23CCCN13,.,.,-1.1,.,-0.1,-0.9
Cc1ccc(C2NC(=O)c3n[nH]c(C)c32)cc1 (stereo not drawn),0.2,.,1.4,.,1.7,-1.2
C[C@H]1[C@@H](NC(=O)Cc2ccsc2)CC[C@@]23CCCN2C(=O)CCC[C@@H]13,.,.,2.0,.,-0.2,2.6*
SMILES,DAX1 inh-1,DAX1 inh-2,hcDAF-12 act,PolyA inh,hgDAF12 agonist,ssDAF-12 act
Cc1ccccc1C(=O)Nc1ccc(N2CCCC2)cc1,1.6,0.2,-1.0,0.2,3.2,-1.4
O=C(c1cc(-c2cccc(O)c2)on1)N1CCCC1,1.7,2.9,5.5,-8.6,13.1*,-0.2
CCCn1c(C)cc(C(=O)CN2C(=O)c3ccccc3S2(=O)=O)c1C,-5.9,-4.4,-7.5,.,-19.3,-3.0
COc1ccc(N2C(=O)[C@H]3[C@@H](C2=O)C2c4ccccc4C=NN2[C@H]3C(=O)C(C)(C)C)cc1 (stereo partly drawn),-0.2,5.6*,-1.2,3.8,0.0,-1.6
COc1ccc2nc3cc(Cl)ccc3c(Nc3cc(CN4CCCC4)c(O)c(CN4CCCC4)c3)c2n1,4.3*,.,1.8,9.5,-5.7,0.3
Cc1cc(NC(=O)CC(C)(C)C)nc2c1c(=O)oc1ccccc12,0.4,-0.5,6.3*,0.4,0.3,-1.0
